Laboratory results reported in PubChem BioAssay (NCI).
The panel holds about 83,000 compounds, 20% with a hit somewhere; the sample as a whole holds those more often.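 For each line, cells grew in 96-well plates with the test compound present at a single concentration for 48 hours.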 A number with no mark means an inactive call. The source made the active and inactive calls. The calls were made as follows: active = growth percent below 10; inactive = the rest.

What was measured:
Test in all cases: NCI-60 one-dose screen, 48 h (100 = growth as untreated, 0 = no growth, -100 = all killed)
Conditions in all cases: 10 µM unless noted
NCI-H23 lung = tested on: NCI-H23 lung
NCI-H226 lung = tested on: NCI-H226 lung
NCI-H322M lung = tested on: NCI-H322M lung
HOP-62 NSCLC = tested on: HOP-62 NSCLC
NCI-H460 lung = tested on: NCI-H460 lung
HOP-92 NSCLC = tested on: HOP-92 NSCLC
NCI-H522 lung = tested on: NCI-H522 lung
A549/ATCC NSCLC = tested on: A549/ATCC NSCLC
786-0 renal = tested on: 786-0 renal
COLO 205 colon = tested on: COLO 205 colon

Structure (SMILES): COc1c(Cl)c2c(c(OC)c1OC)-c1ccc(SC)c(=O)cc1[C@@H](NC(=O)OCC(F)(F)F)CC2
- growth (NCI-H23 lung): 34.1%
- growth (NCI-H226 lung): 16.4%
- growth (NCI-H322M lung): 33.6%
- growth (HOP-62 NSCLC): 34.3%
- growth (NCI-H460 lung): 2.44% (active)
- growth (HOP-92 NSCLC): 23.4%
- growth (NCI-H522 lung): 17.9%
- growth (A549/ATCC NSCLC): 22.2%
- growth (786-0 renal): 11%

Structure (SMILES): CC(Sc1nc2ccccc2c(=O)n1CCc1ccc(S(N)(=O)=O)cc1)C(=O)Nc1ccc(Cl)cc1 (stereo unspecified)
- growth (NCI-H23 lung): 79.5%
- growth (NCI-H226 lung): 76.6%
- growth (NCI-H322M lung): 73.4%
- growth (HOP-62 NSCLC): 84.4%
- growth (NCI-H460 lung): 94.7%
- growth (HOP-92 NSCLC): 107%
- growth (NCI-H522 lung): 56.3%
- growth (A549/ATCC NSCLC): 69.6%
- growth (786-0 renal): 80.2%

Structure (SMILES): c1ccc(-c2c(-c3ccccc3)[n+](Cc3ccc4ccccc4c3)c(-c3cccc4ccccc34)n2Cc2ccc3ccccc3c2)cc1
- growth (NCI-H23 lung): -38.4% (active)
- growth (NCI-H226 lung): -42.3% (active)
- growth (NCI-H322M lung): 4.47% (active)
- growth (HOP-62 NSCLC): -84.7% (active)
- growth (NCI-H460 lung): -80% (active)
- growth (HOP-92 NSCLC): -53.9% (active)
- growth (NCI-H522 lung): -39.5% (active)
- growth (A549/ATCC NSCLC): -45.1% (active)
- growth (786-0 renal): -68.3% (active)

Structure (SMILES): Nc1n[nH]c2cccc(C#Cc3cccc(C(=O)Nc4cccc(C(F)(F)F)c4)c3)c12
- growth (NCI-H23 lung): 54%
- growth (NCI-H226 lung): 63.2%
- growth (NCI-H322M lung): 86.4%
- growth (HOP-62 NSCLC): 67.7%
- growth (NCI-H460 lung): 74.7%
- growth (HOP-92 NSCLC): 58.6%
- growth (NCI-H522 lung): 60.9%
- growth (A549/ATCC NSCLC): 77.8%
- growth (786-0 renal): 90.6%
- growth (COLO 205 colon): 49.8%

Structure (SMILES): O=C(/C=C(/C=C/c1coc2ccccc12)OB(F)F)/C=C/c1coc2ccccc12
- growth (NCI-H23 lung): 93.9%
- growth (NCI-H226 lung): 105%
- growth (NCI-H322M lung): 103%
- growth (HOP-62 NSCLC): 113%
- growth (NCI-H460 lung): 87.7%
- growth (HOP-92 NSCLC): 91%
- growth (NCI-H522 lung): 90.6%
- growth (A549/ATCC NSCLC): 91.6%
- growth (786-0 renal): 102%

Structure (SMILES): COC(=O)N[C@H]1CCc2c(Cl)c(OC)c(OC)c(OC)c2-c2ccc(SC)c(=O)cc21
- growth (NCI-H23 lung): 34%
- growth (NCI-H226 lung): 22.7%
- growth (NCI-H322M lung): 35.4%
- growth (HOP-62 NSCLC): 38%
- growth (NCI-H460 lung): -11.4% (active)
- growth (HOP-92 NSCLC): 1.96% (active)
- growth (NCI-H522 lung): 21.7%
- growth (A549/ATCC NSCLC): 19.8%
- growth (786-0 renal): 7.29% (active)

Structure (SMILES): CN1CCN(CCNc2nccc(-c3c(-c4cccc(O)c4)nc4sccn34)n2)S1(=O)=O
- growth (NCI-H23 lung): 46.1%
- growth (NCI-H226 lung): 100%
- growth (NCI-H322M lung): 70.2%
- growth (HOP-62 NSCLC): 79.3%
- growth (NCI-H460 lung): 57.3%
- growth (HOP-92 NSCLC): 49%
- growth (NCI-H522 lung): 46.2%
- growth (A549/ATCC NSCLC): 88%
- growth (786-0 renal): 93.2%

Structure (SMILES): COc1ccc(CC(C)=C(c2ccc(OCCN3CCCCCC3)cc2)c2ccc(OCCN3CCCCCC3)cc2)cc1
- growth (NCI-H23 lung): -87.9% (active)
- growth (NCI-H226 lung): -74.4% (active)
- growth (NCI-H322M lung): -99.3% (active)
- growth (HOP-62 NSCLC): -77.4% (active)
- growth (NCI-H460 lung): -95% (active)
- growth (HOP-92 NSCLC): -73.7% (active)
- growth (NCI-H522 lung): -82.4% (active)
- growth (A549/ATCC NSCLC): -86% (active)
- growth (786-0 renal): -72.1% (active)

Structure (SMILES): COc1cc(/C(C)=C(\c2ccc(Cl)cc2)c2ccc(OCCN3CCCC3)cc2)ccc1F
- growth (NCI-H23 lung): 67.4%
- growth (NCI-H226 lung): 87.8%
- growth (NCI-H322M lung): 71%
- growth (HOP-62 NSCLC): 87.2%
- growth (NCI-H460 lung): 6.04% (active)
- growth (HOP-92 NSCLC): 52.4%
- growth (NCI-H522 lung): 80%
- growth (A549/ATCC NSCLC): 57.1%
- growth (786-0 renal): 71.4%

Structure (SMILES): CC(C)(C)CC(C)(C)n1nnnc1C(NC12CC3CC(CC(C3)C1)C2)c1ccccc1 (stereo unspecified)
- growth (NCI-H23 lung): 90.8%
- growth (NCI-H226 lung): 84.2%
- growth (NCI-H322M lung): 105%
- growth (HOP-62 NSCLC): 101%
- growth (NCI-H460 lung): 94.5%
- growth (HOP-92 NSCLC): 87%
- growth (NCI-H522 lung): 74%
- growth (A549/ATCC NSCLC): 80.7%
- growth (786-0 renal): 86.3%

Structure (SMILES): CCOC(=O)c1cc(C(=O)c2ccc(Br)cc2)n2ccc(/C=C/c3cc[n+](CC(=O)c4ccc(OC)cc4)cc3)cc12
- growth (NCI-H23 lung): 92.5%
- growth (NCI-H226 lung): 101%
- growth (NCI-H322M lung): 96.2%
- growth (HOP-62 NSCLC): 100%
- growth (NCI-H460 lung): 96.4%
- growth (HOP-92 NSCLC): 96.4%
- growth (NCI-H522 lung): 91.8%
- growth (A549/ATCC NSCLC): 73.3%

Structure (SMILES): O=C(/C=C(/C=C/c1csc2ccccc12)OB(F)F)/C=C/c1csc2ccccc12
- growth (NCI-H23 lung): 23%
- growth (NCI-H226 lung): 27.9%
- growth (NCI-H322M lung): 96.9%
- growth (HOP-62 NSCLC): 90.7%
- growth (NCI-H460 lung): 66.7%
- growth (HOP-92 NSCLC): 44.6%
- growth (NCI-H522 lung): 2.34% (active)
- growth (A549/ATCC NSCLC): 70.1%
- growth (786-0 renal): -2.14% (active)

Structure (SMILES): O=C1Nc2cc(Cl)ccc2/C1=C\c1c(-c2ccc(F)cc2)nc2ccccn12
- growth (NCI-H23 lung): -20.4% (active)
- growth (NCI-H226 lung): 7.11% (active)
- growth (NCI-H322M lung): 39.5%
- growth (HOP-62 NSCLC): 3.44% (active)
- growth (NCI-H460 lung): 0.0437% (active)
- growth (HOP-92 NSCLC): 69.8%
- growth (NCI-H522 lung): -51.5% (active)
- growth (A549/ATCC NSCLC): 33.5%
- growth (786-0 renal): 7.55% (active)

Structure (SMILES): CC(=O)Nc1cccc(-c2ccc3c(c2)NC(=O)/C3=C\c2ccc[nH]2)c1
- growth (NCI-H23 lung): 27.8%
- growth (NCI-H226 lung): 52.7%
- growth (NCI-H322M lung): 40.9%
- growth (HOP-62 NSCLC): 55.3%
- growth (NCI-H460 lung): 21.6%
- growth (HOP-92 NSCLC): 80.8%
- growth (NCI-H522 lung): 16.6%
- growth (A549/ATCC NSCLC): 40.4%
- growth (786-0 renal): 59%
